{
  "source": "PubChem BioAssay (NCATS)",
  "data": [
    {"test": "High-throughput drug toxicity screening in the BPDCN cell line Gen2.2 (AID 1224824)", "conditions": "Gen2.2 BPDCN cells; at 45.8 µM (top of the series) unless noted", "description": "Blastic plasmacytoid dendritic cell neoplasm (BPDCN) is a rare, aggressive and largely incurable hematologic malignancy originating from plasmacytoid dendritic cells (pDCs). Although an initial response to chemotherapy is common, BPDCN prognosis is extremely poor and most patients relapse with drug-resistant disease leading to a median overall survival of ~1 year after diagnosis. To explore novel potential therapeutic strategies in BPDCN, we performed a high-throughput drug toxicity screening in BPDCN cell liens, using of a library of 1,912 small molecules, enriched for compounds that are either approved or in early stages of development for cancer therapy.\nA total of 500 exponentially growing Gen2.2 cells were seeded per well in 5 uL of media (RPMI + Glutamine, without phenol red plus10% FBS and 1X Pen/Strep) into 1536-well solid white high base tissue culture treated Greiner One Bio Plates (789173-F), using a multidrop combi dispenser and a small sterile cassette. Compounds and controls totaling 23nL per well (negative control DMSO and positive control 9.2 uM Bortezomib-final) were immediately added to the plates using a 1536 head pin tool from Kalypsys. The plates were then covered with stainless steel gasket lids from Kalypsys and incubated for 48 hours at 37C under 95% relative humidity with 5% CO2. After 48 hours, the plates were removed and allowed to reach room temperature before 3 uL of Cell Titer Glo reagent (Promega) were added using an Aurora Flying Reagent Dispenser Bioraptor. The plates were then spun at 1000 rpms to remove bubbles and incubated for 15 minutes at room temperature before reading on a ViewLux using a luminescent filter with a 10 second exposure. The relative luciferase units were used to calculated percent activity using DMSO as 100% and Bortezomib as 0%.", "values": [
      {"smiles": "COc1cccc2c1CCCC2CCCN1CCN(C2CCCCC2)CC1", "note": "(stereo not given)", "cell viability, % of control (lower = more cytotoxic)": "165%"},
      {"smiles": "CCN(CC)CCOc1ccc(C(=C(Cl)c2ccccc2)c2ccccc2)cc1", "cell viability, % of control (lower = more cytotoxic)": "136%"},
      {"smiles": "CO[C@H]1C[C@@H]2CC[C@@H](C)[C@@](O)(O2)C(=O)C(=O)N2CCCC[C@@H]2C(=O)O[C@H]([C@H](C)C[C@@H]2CC[C@H](OP(C)(C)=O)[C@H](OC)C2)CC(=O)[C@H](C)C=C(C)[C@@H](O)[C@@H](OC)C(=O)[C@H](C)C[C@H](C)C=CC=CC=C1C", "cell viability, % of control (lower = more cytotoxic)": "10.4%"},
      {"smiles": "CC(=O)O[C@]1(C(C)=O)CC[C@@H]2[C@@H]3C[C@H](C)C4=CC(=O)CC[C@]4(C)[C@H]3CC[C@@]21C", "cell viability, % of control (lower = more cytotoxic)": "75.1%"},
      {"smiles": "CCn1cc(C(=O)O)c(=O)c2ccc(C)nc21", "cell viability, % of control (lower = more cytotoxic)": "120%"},
      {"smiles": "C=C1C(=O)[C@@]23C(CC[C@@H]1[C@H]2O)[C@@]12CO[C@]3(O)[C@@H](O)[C@@H]1C(C)(C)CC[C@@H]2O", "note": "(stereo not given in full)", "cell viability, % of control (lower = more cytotoxic)": "2.66%"},
      {"smiles": "COC[C@@H](c1ccc(C(F)(F)F)cc1)N1CCN(C2(C)CCN(C(=O)c3c(C)ncnc3C)CC2)C[C@H]1C", "cell viability, % of control (lower = more cytotoxic)": "7.13%"},
      {"smiles": "COc1cc2ncnc(-n3nc(-c4ccccn4)nc3N)c2cc1OC", "cell viability, % of control (lower = more cytotoxic)": "59.8%"},
      {"smiles": "CC#CCn1c(N2CCC[C@@H](N)C2)nc2c1c(=O)n(Cc1nc(C)c3ccccc3n1)c(=O)n2C", "cell viability, % of control (lower = more cytotoxic)": "159%"},
      {"smiles": "Cc1ccc(C(C)(O)c2nc3ccccc3s2)c(C)c1", "note": "(stereo not given)", "cell viability, % of control (lower = more cytotoxic)": "129%"},
      {"smiles": "O=C1c2c(O)cc(O)cc2O[C@H](c2cc(O)c(O)c(O)c2)[C@H]1O", "cell viability, % of control (lower = more cytotoxic)": "112%"},
      {"smiles": "CC(=Cc1ccccc1)C=C1SC(=S)N(CC(=O)O)C1=O", "cell viability, % of control (lower = more cytotoxic)": "124%"},
      {"smiles": "CO[C@H]1C=CO[C@@]2(C)Oc3c(C)c(O)c4c(O)c(c5c(c4c3C2=O)NC2(CCN(CC(C)C)CC2)N=5)=NC(=O)C(C)=CC=C[C@H](C)[C@H](O)[C@@H](C)[C@@H](O)[C@@H](C)[C@H](OC(C)=O)[C@H]1C", "cell viability, % of control (lower = more cytotoxic)": "106%"},
      {"smiles": "CC1(C)CCC[C@@]2(C)[C@@H]1CC[C@@]1(C)OC(=O)C[C@H]21", "cell viability, % of control (lower = more cytotoxic)": "95%"},
      {"smiles": "O=c1[nH]cnc2c1ncn2[C@H]1CC[C@@H](CO)O1", "cell viability, % of control (lower = more cytotoxic)": "93.2%"},
      {"smiles": "Cn1cc(C=C2C(=O)Nc3cccnc32)c2ccccc21", "cell viability, % of control (lower = more cytotoxic)": "111%"},
      {"smiles": "COc1ccc(-c2cc(=O)c3c(O)cc(O)cc3o2)cc1O", "cell viability, % of control (lower = more cytotoxic)": "97.2%"},
      {"smiles": "CC(C)[C@H](CO)Nc1nc(Nc2ccc(C(=O)O)c(Cl)c2)c2ncn(C(C)C)c2n1", "cell viability, % of control (lower = more cytotoxic)": "9.58%"},
      {"smiles": "C[C@]12CC[C@@H]3c4ccc(O)cc4C[C@@H](CCCCCCCCCS(=O)CCCC(F)(F)C(F)(F)F)[C@H]3[C@H]1CC[C@H]2O", "note": "(stereo not given in full)", "cell viability, % of control (lower = more cytotoxic)": "105%"},
      {"smiles": "COCCOc1nc(-c2ccc(Cl)c(Cl)c2)n(-c2ccc(NC(=O)CCl)cc2)n1", "cell viability, % of control (lower = more cytotoxic)": "114%"},
      {"smiles": "O=c1c(O)c(-c2ccc(O)cc2)oc2cc(O)cc(O)c12", "cell viability, % of control (lower = more cytotoxic)": "140%"},
      {"smiles": "COc1ccc2c(Oc3ccc(NC(=O)c4c(C)n(CC(C)(C)O)n(-c5ccccc5)c4=O)nc3)ccnc2c1", "cell viability, % of control (lower = more cytotoxic)": "29.7%"},
      {"smiles": "c1ccc2c(Cc3c[nH]c4ccccc34)c[nH]c2c1", "cell viability, % of control (lower = more cytotoxic)": "29.3%"},
      {"smiles": "CN(C)Cc1ccc(-c2nc3cccc4c3n2CCNC4=O)cc1", "cell viability, % of control (lower = more cytotoxic)": "15.8%"},
      {"smiles": "C[N+]1(C)[C@@H]2CC(OC(=O)[C@H](CO)c3ccccc3)C[C@H]1[C@H]1O[C@@H]12", "note": "(stereo not given in full)", "cell viability, % of control (lower = more cytotoxic)": "112%"},
      {"smiles": "O=C(Nc1ccccc1-c1cn2c(CN3CCNCC3)csc2n1)c1cnc2ccccc2n1", "cell viability, % of control (lower = more cytotoxic)": "2.56%"},
      {"smiles": "c1cc(-c2sc(-c3ccncc3)c(-c3ccncc3)c2-c2ccncc2)ccn1", "cell viability, % of control (lower = more cytotoxic)": "64.5%"},
      {"smiles": "CCCCCNC(=O)N1CCC(CN(Cc2ccc(Cl)cc2)Cc2ccc([N+](=O)[O-])s2)C1", "note": "(stereo not given)", "cell viability, % of control (lower = more cytotoxic)": "15.7%"},
      {"smiles": "Cc1c(NC(=O)c2ccc(C(C)(C)C)cc2)cccc1-c1cn(C)c(=O)c(Nc2ccc(C(=O)N3CCOCC3)cc2)n1", "cell viability, % of control (lower = more cytotoxic)": "29.7%"},
      {"smiles": "COc1cc(O)c2c(c1)C(=O)c1cc(C)cc(O)c1C2=O", "cell viability, % of control (lower = more cytotoxic)": "154% [at 23.2 µM]"},
      {"smiles": "O=c1cc(-c2ccccc2)oc2cc(O)c(O)c(O)c12", "cell viability, % of control (lower = more cytotoxic)": "151%"},
      {"smiles": "CN(C)Cc1cccc(N=C(c2ccccc2)c2c(O)[nH]c3cc(C(=O)N(C)C)ccc23)c1", "cell viability, % of control (lower = more cytotoxic)": "6.16%"},
      {"smiles": "CNC(=O)c1ccc2cc(C3(O)CCn4cncc43)ccc2c1", "note": "(stereo not given)", "cell viability, % of control (lower = more cytotoxic)": "82.2%"},
      {"smiles": "O=c1c(-c2ccc(O)cc2)coc2cc(O[C@@H]3O[C@H](CO)[C@H](O)[C@H](O)[C@H]3O)ccc12", "cell viability, % of control (lower = more cytotoxic)": "101%"},
      {"smiles": "O=c1c(-c2ccc(O)cc2)coc2cc(O)ccc12", "cell viability, % of control (lower = more cytotoxic)": "119%"},
      {"smiles": "O=C(Nc1c(Cl)cncc1Cl)c1ccc(OC(F)F)c(OCC2CC2)c1", "cell viability, % of control (lower = more cytotoxic)": "134%"},
      {"smiles": "CN1[C@@H]2CCC[C@@H]1CC(NC(=O)c1nn(C)c3ccccc13)C2", "note": "(stereo not given in full)", "cell viability, % of control (lower = more cytotoxic)": "97.5%"},
      {"smiles": "CS(=O)c1ccc(-c2nc(-c3ccc(F)cc3)c(-c3ccncc3)[nH]2)cc1", "note": "(stereo not given)", "cell viability, % of control (lower = more cytotoxic)": "41.2% [at 92.2 µM]"},
      {"smiles": "CC(C)(C)NC(=O)Nc1cccc(Nc2ncc(F)c(NC(C)(C)CO)n2)c1", "cell viability, % of control (lower = more cytotoxic)": "235%"},
      {"smiles": "CCNc1cc(NC2CCC(O)CC2)nc(Nc2ccc3c(ccn3Cc3ccccc3)c2)n1", "note": "(stereo not given)", "cell viability, % of control (lower = more cytotoxic)": "21.8%"}
    ]}
  ]
}
